T cruzi growth – T. cruzi intracellular proliferation inhibitors, primary screen, cell-based, beta-gal Tulahuen parasites, NIH3T3 host, luminescence | T. cruzi beta-gal in NIH3T3, GalScreen luminescence, 90 h | inhibition, % at 8.34 µM | 77,000 tested, 5.9% active | AID 624255, 2012;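 active means mean inhibition above about 93%, with at least 55% of replicates each passing it, limit read from the data, passing the limit was not always enough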
C diff growth – C. difficile growth inhibitors, primary screen, HTS | Clostridium difficile clinical isolate growth, OD600, 24 h; hits give low values | growth activity, negative = inhibition, % at 16 µg/mL (by protocol) | 86,000 tested, 0.25% active;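 active means mean growth activity at or below -80% and every replicate also at or below -80%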;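 further: 0% = DMSO wells and -100% = levofloxacin 16 µg/mL wells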
Pf Dd2 growth – P. falciparum Dd2 growth inhibitors, primary screen, SYBR Green fluorescence, single dose replicates; 72 h; hits give low values; activity change, % at 10 µM; 94,000 tested, 2.3% active; in the data active means activity change below about -80%
The depositor's hits bear a star; ? = inconclusive; . = not tested or not shown. Only some compounds are listed: those with a hit (about 6.7% of all), similar ones and a draw of the others.

SMILES	T cruzi growth	C diff growth	Pf Dd2 growth
C[C@@H]1CN([C@H](C)CO)S(=O)(=O)c2ccc(C#CC3CC3)cc2O[C@@H]1CN(C)Cc1ccccc1	-5.8	-1.8	-39.6
COc1ccc(C#Cc2ccc3c(c2)O[C@@H](CN(C)C(C)=O)[C@H](C)CN([C@@H](C)CO)S3(=O)=O)cc1	69.2	-10.8	-57.7
CN(C)CC(=O)N1[C@@H](C#N)[C@@H](c2ccc(C#CC3CCCCC3)cc2)[C@@H]1CO	42.0	6.9	14.2
C[C@@H]1CN([C@@H](C)CO)C(=O)c2cccc(NC(=O)Nc3ccc4c(c3)OCO4)c2O[C@@H]1CN(C)Cc1ccc(-c2ccccc2)cc1	34.7	-95.9*	-47.2
C[C@@H]1CCCCO[C@H](CN(C)Cc2ccc(Cl)c(Cl)c2)[C@H](C)CN([C@@H](C)CO)C(=O)c2cc(NC(=O)Nc3ccccc3)ccc2O1	76.1	7.8	-84.9*
CCCNC(=O)N1CC2(CCN(C(=O)Nc3cccc(F)c3)CC2)c2c(n(C)c3cc(OC)ccc23)[C@H]1CO	.	14.0	-68.1
C[C@H](CO)N1C[C@H](C)[C@@H](CN(C)Cc2ccncc2)OCCCC[C@H](C)Oc2ccc(NC(=O)Nc3cccc4ccccc34)cc2C1=O	42.7	-3.9	27.4
C[C@@H]1CN([C@H](C)CO)C(=O)c2cc(NC(=O)Nc3ccc4c(c3)OCO4)ccc2O[C@@H](C)CCCCO[C@@H]1CN(C)Cc1ccc(Cl)c(Cl)c1	71.0	6.3	-87.8*
CC(C)NC(=O)Nc1ccc2c(c1)C(=O)N([C@@H](C)CO)C[C@H](C)[C@@H](CN(C)Cc1ccc(Oc3ccccc3)cc1)O2	.	-8.7	-22.5
CC=Cc1ccc2n(c1=O)C[C@@H]1[C@@H](CO)[C@H](C(=O)NCc3ccccc3F)N(CC)[C@H]21 (mixture of isomers)	92.1	-1.1	0.7
C[C@@H]1CN([C@H](C)CO)S(=O)(=O)c2ccc(C3=CCCCC3)cc2O[C@H]1CN(C)C(=O)c1ccc(F)cc1	109.0	0.5	-62.8
COc1ccc(NC(=O)N(C)C[C@H]2Oc3c(NC(=O)c4ccncc4)cccc3C(=O)N([C@@H](C)CO)C[C@H]2C)cc1	-14.0	0.5	-9.7
COc1cc(CN2CC3(CN(C(=O)Nc4c(C)noc4C)C3)c3c([nH]c4cc(OC)ccc34)[C@@H]2CO)cc(OC)c1	.	-1.4	-85.2*
Cc1ccccc1-c1ccc2c(c1)O[C@@H](CN(C)C(=O)Nc1ccc(C(F)(F)F)cc1)[C@@H](C)CN([C@@H](C)CO)S2(=O)=O	91.8	19.5	-75.4
COc1ccccc1-c1cccc(-c2nc(C(=O)Nc3nccs3)cc3c2[C@H](CCO)N(C(C)=O)C3)c1	.	-6.9	-95.4*
N#C[C@H]1[C@@H](c2ccc(C#CC3CCCC3)cc2)[C@@H](CO)N1S(=O)(=O)Cc1ccccc1	89.5	-13.4	-88.9*
Cc1ccc(S(=O)(=O)Nc2ccc3c(c2)C(=O)N([C@@H](C)CO)C[C@@H](C)[C@@H](CN(C)S(=O)(=O)c2ccc(C)cc2)OCCCC[C@@H](C)O3)cc1	91.3	.	-56.4
C[C@H]1CN([C@@H](C)CO)S(=O)(=O)c2ccc(C#Cc3ccccc3F)cc2O[C@@H]1CN(C)C	31.9	7.4	2.9
COc1cccc(C(=O)Nc2ccc3c(c2)OC[C@@H](C)N(C)C[C@H](C)[C@H](OC)CN(C)C3=O)c1	-66.0	-2.3	-32.7
C[C@@H]1CN([C@H](C)CO)C(=O)c2cc(NC(=O)CCCN(C)C)ccc2O[C@@H](C)CCCCO[C@H]1CN(C)Cc1ccc(C(F)(F)F)cc1	77.3	5.3	-85.9*
C[C@@H]1CCCCO[C@H](CN(C)Cc2ccc(C(F)(F)F)cc2)[C@@H](C)CN([C@@H](C)CO)C(=O)c2cc(NC(=O)Nc3cccc4ccccc34)ccc2O1	122.1	16.3	-76.4
C[C@H](CO)N1C[C@H](C)[C@@H](CN(C)C(=O)c2ccncc2)Oc2ncc(C3=CCCCC3)cc2C1=O	12.5	-5.5	20.5
CO[C@@H]1CN(C)C(=O)c2cc(NC(C)=O)ccc2OC[C@H](C)NC[C@H]1C	81.0	1.0	24.1
CCNC(=O)C[C@H]1CC[C@@H]2[C@H](COc3ccc(NC(=O)C4CCOCC4)cc3C(=O)N2C)O1	32.7	-11.2	2.0
C[C@@H]1CN([C@@H](C)CO)C(=O)c2c(c3ccccc3n2C)-c2ccccc2CO[C@H]1CN(C)C(=O)Nc1ccc(-c2ccccc2)cc1	.	8.4	-90.7*
SMILES	T cruzi growth	C diff growth	Pf Dd2 growth
C[C@H]1CN([C@@H](C)CO)C(=O)Cc2cc(NC(=O)CCCCCC(=O)Nc3ccccc3N)ccc2O[C@@H]1CN(C)S(=O)(=O)c1cccs1	4.2	4.8	-61.3
CCCC(=O)Nc1ccc2c(c1)OC[C@@H](C)N(Cc1cccc(F)c1)C[C@H](C)[C@@H](OC)CN(C)C2=O	70.7	.	-56.3
CN(C)C(=O)c1cccc(-c2ccccc2[C@@H]2[C@@H](C#N)N(C(=O)C3CC3)[C@H]2CO)c1	.	2.8	?
COCC(=O)N1CCCCN2[C@@H](CO)[C@@H](c3ccc(-c4ccc(F)cc4)cc3)[C@@H]2C1	79.4	-0.2	3.5
CCCNC(=O)N1[C@H](C#N)[C@H](c2ccc(-c3ccccc3F)cc2)[C@H]1CO	67.1	11.8	-87.5*
C[C@@H]1CCCCO[C@@H](CN(C)S(=O)(=O)c2ccc(Cl)cc2)[C@H](C)CN([C@H](C)CO)C(=O)c2cc(NC(=O)c3ccccc3)ccc2O1	90.4	1.9	-85.1*
COc1ccc(NC(=O)Nc2ccc3c(c2)[C@@H]2C[C@H](CC(=O)NC4CCCCC4)O[C@H](CO)[C@@H]2O3)cc1	-57.8	-2.9	-36.1
C[C@H]1CN([C@@H](C)CO)S(=O)(=O)c2ccc(-c3ccccc3F)cc2O[C@@H]1CN(C)Cc1cncnc1	35.0	-6.9	-18.5
C[C@H](CO)N1C[C@H](C)[C@H](CN(C)S(=O)(=O)c2ccc(F)cc2)Oc2ccc(NS(=O)(=O)c3ccc(Cl)cc3)cc2C1=O	39.9	0.6	-92.8*
CO[C@@H]1CN(C)C(=O)c2ccc(NC(=O)C3CC3)cc2OC[C@@H](C)N(C(=O)c2ccncc2)C[C@H]1C	-19.1	2.1	15.9
C[C@H]1CCCCO[C@H](CN(C)C(=O)Nc2ccccc2)[C@@H](C)CN([C@@H](C)CO)C(=O)c2cc(NC(=O)Cc3ccccc3)ccc2O1	39.6	.	-51.0
C[C@@H]1CN([C@@H](C)CO)C(=O)c2cc(NC(=O)CCCN(C)C)ccc2O[C@@H](C)CCCCO[C@H]1CN(C)Cc1ccc(C(F)(F)F)cc1	83.0	2.4	-84.0*
Cc1cccc(S(=O)(=O)N2C[C@H](O)COC[C@@H]3O[C@H](CC(=O)NCc4ccncn4)CC[C@H]32)c1	34.6	.	-5.2
N#C[C@H]1[C@H](c2ccc(C3=CCCCC3)cc2)[C@@H](CO)N1S(=O)(=O)c1cccc(F)c1	46.7	5.0	2.3
C[C@@H]1CN([C@H](C)CO)C(=O)c2cc(NC(=O)Nc3ccccc3)ccc2O[C@@H](C)CCCCO[C@H]1CN(C)Cc1ccc2c(c1)OCO2	62.1	26.3	-81.6*
